Where “and” joins values, the source holds several entries; their conditions need not be identical. Equal values may be shown once. Results filed as inconclusive are left out. Entries that show only a call come without a potency. Calls of active or inactive are those of the source. The call rests on the fitted dose curve; in most records, active means well fitted cell-killing curve with a large enough effect in the repeat runs; inconclusive means weak or mixed curves; inactive means flat fitted curve, though single readings scatter.
Potency means the concentration at half of the fitted maximal effect.

This test is described as follows: qHTS assay to identify small molecule antagonists of the estrogen related receptor (ERR) signaling pathway from Tox21 library - cell viability counter screen (AID 1224834). Further: nearly all actives have a fitted effect of over 30% in size. Particulars: ERR reporter cells viability, CellTiter-Fluor, 17.5 h; series mostly up to 92.4 µM; viability change, negative = cytotoxic: at the top concentration. Put shortly: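 After 17.5 h of compound exposure at 37 C, ERR cells are incubated with CellTiter-Fluor for 30 min and fluorescence intensity serves as the viability measure.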
Regarding `Cc1ccc2c(n1)Oc1ccc(C(C)C(=O)OCC(=O)N(C)C)cc1C2` (stereo unspecified), the Potency entry was “inactive”.

Consider `Brc1cc(Oc2cc(Br)c(Br)c(Br)c2Br)c(Br)c(Br)c1Br`, for which the Potency result was “inactive”.

Regarding `CCCCOCCOCCOCCO`, the Potency entry was “inactive”.

Regarding `CCCCC(CC)COP(=O)(OCC(CC)CCCC)OCC(CC)CCCC` (stereo unspecified), the Potency entry is “inactive”.

In the case of `CCOC(=O)C(C#N)=C(c1ccccc1)c1ccccc1`, the Potency result was “inactive”.

Turning to `CC(C(=O)O)c1cccc(C(=O)c2ccccc2)c1` (stereo unspecified), the Potency entry was “inactive”.

Take `CCC(C)CO` (stereo unspecified): the Potency result was “inactive”.

For `O=C1OC2(c3cc(Br)c(O)c(Br)c3Oc3c2cc(Br)c(O)c3Br)c2c(Cl)c(Cl)c(Cl)c(Cl)c21`, the Potency is 6.12 µM (active) and 18.6 µM (active).

Consider `CC(CCC(=O)O)(c1ccc(O)cc1)c1ccc(O)cc1`, for which the Potency entry was “inactive”.

Turning to `C[C@]12CC[C@H]3[C@@H](CCC4=CC(=O)CC[C@@]43C)[C@@H]1CC[C@@H]2C(=O)CO`, the “viability change, negative = cytotoxic” value was -4.9% [at 42.5 µM] (inactive).

Regarding `Nc1ncnc2nc[nH]c12`, the Potency entry is “inactive”.

Take `CC(C)OB(OC(C)C)OC(C)C`: the Potency entry is “inactive”.

`C#C[C@]1(O)CC[C@H]2[C@@H]3CCc4cc(OC)ccc4[C@H]3CC[C@@]21C`: the “viability change, negative = cytotoxic” value is -3.6% [at 42.5 µM] (inactive).

Regarding `Clc1nc(Cl)c(Cl)c(Cl)c1Cl`, the Potency result was “inactive”.

As for `CCCC(=O)O`, the Potency entry was “inactive”.

With `c1cc(-c2ccncc2)ccn1`, the Potency result is “inactive”.

`C=C(C)C(=O)OCCOC(=O)C(=C)C`: the Potency entry was “inactive”.

Regarding `O=C(c1ccccc1)c1ccccc1O`, the Potency entry is “inactive”.

With `CCCCC(CC)COC(=O)c1ccc(N(C)C)cc1` (stereo unspecified), the Potency entry is “inactive”.

For `CC1=CC2C3CC(C=C3C)C2C1` (stereo unspecified), the Potency result is “inactive”.

Regarding `COC(=O)C1=C(C)NC(C)=C(C(=O)OCCN(C)Cc2ccccc2)C1c1cccc([N+](=O)[O-])c1` (stereo unspecified), the Potency was 27.1 µM (active) and 23.7 µM (active).

The values are drawn from PubChem BioAssay (Tox21).
